SMILES strings stand for the structures. Results filed as inconclusive are left out. Activity calls are given as the source filed them. Calls come from the whole dose curve.
% is set by controls: 0 for no effect and ±100 for the full control effect; potency is the fitted concentration of half-maximal effect.

The experiment is described as follows: qHTS assay to identify small molecule agonists of H2AX - cell viability counter screen (AID 1224847). For activity change, negative = cytotoxicity: top concentration of the series differs between compounds. Note: nearly all actives have a fitted effect of over 30% in size. Particulars: CHO-K1 viability, CellTiter-Glo luminescence, 3 h; series mostly up to 154 µM; activity change, negative = cytotoxicity: at the top concentration. An excerpt:
National Center for Advancing Translational Sciences [NCATS]
NIH Chemical Genomics Center [NCGC]
U.S. Environmental Protection Agency [EPA]
National Institutes of Environmental Health Sciences [NIEHS]
National Toxicology Program [NTP]
U.S. Food and Drug Administration [FDA]
HTRF phospho-H2AX (Ser139) assay (Cisbio Bioassays, US) enables the quantitative detection of the histone variant H2AX when phosphorylated on serine 139. When double-stranded DNA breaks, either by ionizing radiation or endogenous physiological processes, H2AX becomes phosphorylated at Ser139. This phospho-Ser139 serves as a sensitive biomarker for the detection of such breaks, localizing the site of DNA repair. So, HTRF phospho-H2AX Ser139 is a pertinent assay to study genome stability, the cell cycle, DNA repair, and it serves as a biomarker for cancer, and to understand aging. Wild type CHO-K1 cells were used to identify the inducers of Phospho-H2AX Ser 139 from the Tox21 compound collections. Also cytotoxicity of the Tox21 10K compound library against the CHO-K1 cell line was tested by measuring the cell viability using CellTiter-Glo assay (Promega, Madison, WI).
Tox21 Assay Protocol Summary:
The CHO-K1 cells suspended in culture medium containing 10% FBS were dispensed at 1000 cells/ 3 ul/well in 1536-well white wall/solid bottom plates (Greiner Bio-One North America, NC) using a Multidrop Combi (Thermo Fisher Scientific Inc., Waltham, MA). After the assay plates were incubated at 37C overnight, 23 nl of compounds at 15 concentrations (from 5-48 columns) or positive control (from 1 to 4 columns) were transferred to the assay plates using a Pintool station (Wako, San Diego, CA) into each well resulting in a final DMSO concentration of 0.76%. After 3hr incubation at 37C, 3 uL/well CellTiter-Glo luminescent cell viability reagent (Promega Corporation, Madison, WI) was added using a Flying Reagent Dispenser (FRD) (Aurora Discovery, CA). After incubation at room temperature for 30 min, the luminescence intensity was read using a ViewLux plate reader (PerkinElmer, Waltham, MA).
On to `CC=O`, for which the Potency is 14.9 µM (active).
Turning to `O=Cc1ccc(F)cc1`, the “activity change, negative = cytotoxicity” value was -0.293% (inactive).
For the compound `NCCCC(O)(P(=O)(O)O)P(=O)(O)O`, the “activity change, negative = cytotoxicity” value is 3.71% [at 70.9 µM] (inactive).
Regarding `CN(C)c1ccc(N=NS(=O)(=O)O)cc1`, the Potency is 40.1 µM (active).
`C=C[C@](C)(O)CC[C@@H]1[C@@]2(C)CCCC(C)(C)[C@@H]2CC[C@@]1(C)O`: the Potency was 113 µM (active).
For the compound `CC(C)CCOCCC(C)C`, the “activity change, negative = cytotoxicity” value was 2.03% (inactive).
The same measure, in the same setting: in the case of `CC1CCCNC1` (stereo not given) it was -3.36% (inactive).
Turning to `CCCCCCCCCCCCCCNCCO`, the Potency was 55.2 µM (active).
With `CCCCCCS`, the “activity change, negative = cytotoxicity” value was 0.23% (inactive).
Turning to `C=C(C)CCCC`, the “activity change, negative = cytotoxicity” value was 4.87% (inactive).
With `O=C1NCCN1CCN1CCC(c2cn(-c3ccc(F)cc3)c3ccc(Cl)cc23)CC1`, the Potency was 49.2 µM (active).
As for `COc1ccc2sc(C(=O)Nc3nnn[nH]3)c(OC(C)C)c2c1`, the “activity change, negative = cytotoxicity” value is 5.03% (inactive).
With `C=CCCCCCCC=C`, the “activity change, negative = cytotoxicity” value was -2.83% (inactive).
The same measure, in the same setting: the same measure for `CCCCCCCCCCCCCCCC`: -3.6% (inactive).
For `[O]=[Zr]`, the “activity change, negative = cytotoxicity” value is 3.07% (inactive).
With `CCN1CCN(c2cc(-c3ccc(F)cc3)c3c(n2)CCCCCC3)CC1`, the activity change, negative = cytotoxicity is -6.38% [at 31.6 µM] (inactive).
Regarding `CCCCCCCC/C=C\CCCCCCCC(=O)N(C)CC(=O)O`, the Potency was 101 µM (active).
Regarding `CC(=O)Oc1ccc(C2(c3ccc(OC(C)=O)cc3)Oc3ccccc3NC2=O)cc1`, the “activity change, negative = cytotoxicity” value was 12.3% [at 70.9 µM] (inactive).
On the same count and under the same terms, the same measure for `C[Si](C)O[Si](C)C`: 1.41% (inactive).
Consider `CCNc1nc(NC(C)CC)nc(OC)n1` (stereo not given), for which the “activity change, negative = cytotoxicity” value is 9.99% (inactive).
As for `CCCCN(C)C`, the “activity change, negative = cytotoxicity” value was 1.76% (inactive).
In the case of `CC1(C)COCN1`, the “activity change, negative = cytotoxicity” value was 0.397% (inactive).
As to `CCCC(O)C(O)CO` (stereo not given), the “activity change, negative = cytotoxicity” value was 1.02% (inactive).
For `CCCCCCOc1ccc(O)cc1`, the Potency was 113 µM (active).
Still for that read-out and setting: in the case of `Cc1ccc(N)cc1O` it was 101 µM (active).
As to `Cn1cnc2ncnc(N)c21`, the “activity change, negative = cytotoxicity” value was -3.5% [at 70.9 µM] (inactive).
On the same count and under the same terms, the same measure for `CCc1cccc(C)c1`: 1.37% (inactive); for `CC(C)(C)C1=CC(=O)C=C(C(C)(C)C)C1=O`: 2.79% (inactive); for `c1ccc2c(c1)CCC2`: 2.77% (inactive).
On to `CC(C)=CCCC(C)CCOC(=O)C(C)C` (stereo not given), for which the “activity change, negative = cytotoxicity” value was 2.62% (inactive).
Take `CC1CNCC(C)O1` (stereo not given): the “activity change, negative = cytotoxicity” value is -0.369% (inactive).
Turning to `O=C(O)c1cccc(Cl)n1`, the “activity change, negative = cytotoxicity” value was 3.41% (inactive).
On to `CCCCCCCCCCCCN(CCO)CCO`, for which the Potency was 100 µM (active).
On to `Oc1cc2ccccc2cc1O`, for which the “activity change, negative = cytotoxicity” value is 0.44% (inactive).
For the compound `CC1CCCCN1CCCOC(=O)c1ccc(OC2CCCCC2)cc1` (stereo not given), the “activity change, negative = cytotoxicity” value is -13.6% [at 70.9 µM] (inactive).
`CCOC(=O)COc1ccc(C)cc1`: the “activity change, negative = cytotoxicity” value is 0.205% (inactive).
Turning to `CCCCCCC(C)OC(=O)COc1nc(F)c(Cl)c(N)c1Cl` (stereo not given), the Potency was 113 µM (active).
In the case of `CCOC(/C=C(\C)CCC=C(C)C)OCC`, the “activity change, negative = cytotoxicity” value was -0.0053% (inactive).
With `CN(C)CCN1CCOCC1`, the “activity change, negative = cytotoxicity” value was -0.0133% (inactive).
In the case of `CC1=CCC(=O)O1`, the “activity change, negative = cytotoxicity” value was -0.57% (inactive).

These data come from PubChem BioAssay (Tox21).
